# DRD3 antagonist – antagonists of human D3 dopamine receptor; P35462; D3R cells, DiscoveRx beta-arrestin luminescence, antagonist mode; active compounds read low; max response, negative = inhibition, %; 360,000 tested, 2.5% active; AID 652054; in the data active = max response below about -50%; inconclusive = no clear call, values can overlap the other calls; note: % is set by controls: 0 for no effect and ±100 for the full control effect
#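 Cells expressing the human receptor were seeded at 1500 cells/well, incubated overnight at 37 degrees C in 5% CO2, then exposed to library compounds with dopamine controls for 90 minutes at 37 degrees C before luminescent detection.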
# D1 potentiator – enhances dopamine response at the human D1 receptor; P21728; HEK293 TREx D1 cells, calcium flux, dopamine EC20 potentiation; potentiation, % at 10 µM; 360,000 tested, 0.036% active; in the data active = potentiation above about 30%; note: 0% is about no effect
# Target sequence (P21728 whole entry, looked up): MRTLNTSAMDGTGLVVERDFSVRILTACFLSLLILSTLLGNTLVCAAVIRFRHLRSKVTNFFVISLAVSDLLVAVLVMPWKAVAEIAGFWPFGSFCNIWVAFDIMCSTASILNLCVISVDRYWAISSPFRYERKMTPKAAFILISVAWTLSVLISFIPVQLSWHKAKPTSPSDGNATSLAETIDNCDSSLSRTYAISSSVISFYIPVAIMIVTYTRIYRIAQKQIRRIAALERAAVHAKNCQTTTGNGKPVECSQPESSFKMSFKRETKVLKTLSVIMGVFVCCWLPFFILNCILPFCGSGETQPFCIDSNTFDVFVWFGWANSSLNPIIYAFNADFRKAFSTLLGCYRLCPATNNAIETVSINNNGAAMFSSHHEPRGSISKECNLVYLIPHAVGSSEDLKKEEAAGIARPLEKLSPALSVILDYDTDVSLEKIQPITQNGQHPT
# D3 ag – activates the human D3 dopamine receptor; max activation, %; 410,000 tested, 0.58% active; AID 652048; P35462; D3R DiscoveRx beta-arrestin cells, luminescence, 90 min; in the data active = max activation above about 30%; note: 0% is about no effect
#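 Agonist mode: compounds and dopamine controls were applied to plated cells for 90 min at 37 degrees C after an overnight attachment at 1500 cells/well. Luminescent read-out followed 30 - 60 minutes at room temperature with DiscoveRx detection reagent.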
# D1 ag – agonists of human D1 dopamine receptor | P21728 | HEK293 T-REx D1 cells, calcium flux, agonist mode | activation, % at 2 µM | 360,000 tested, 1% active; in the data active = activation above about 30%; note: 0% is about no effect
#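 Tetracycline-induced HEK293 TREx D1 cells, force-coupled to calcium signalling, were dye-loaded with a no-wash calcium kit. Compound was pin-added after a 10 s baseline. Fluorescence was read kinetically at 1 cycle/s for 180 s, with calcium rises flagged as agonism.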
# Chronic BCR inh – chronic active BCR signaling inhibition. ABC-DLBCL IkBa-CBG/CBR reporter, luminescence ratio, 4 h. Potency, µM (series often up to 46.1 µM), for inactives: at the top dose activity change, negative = inhibition, usual class: inhibitors. 340,000 tested, 0.05% active. AID 493014; active = well fitted inhibition curve with a large enough effect in the signal ratio, with a control signal flat, not every such curve was filed as active; inconclusive = small, poorly fitted or top-dose-only effect, or effect the other way, or a change in a side signal; the % refers to the signal ratio;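 note: potency is the fitted concentration of half-maximal effect; plate controls were basal doxycycline-induced cells for no effect and cells given 10 µM MG132 for full effect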
#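 Compounds up to 46 uM were incubated four hours with TMD8 cells whose green CBG68 luciferase is fused to IkappaBalpha; red CBR luminescence normalised the signal, and concentration-effect curves were fitted to fusion, red and ratio data.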
# D1 antag – antagonists of human D1 dopamine receptor; P21728; HEK293 TREx D1 cells, calcium flux, dopamine EC80; active compounds read low; activity change, negative = inhibition, % at 10 µM; 360,000 tested, 3.2% active; in the data active = activity change below about -30%; note: % is set by controls: 0 for no effect and ±100 for the full control effect
#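 Using tetracycline-induced force-coupled D1 Hek293 cells and a calcium dye, signals were followed for 180 s after compound, then for 180 s after EC80 dopamine, to detect inhibitors.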
# An asterisk follows results filed as active; ? = inconclusive; . = not tested or not shown. A selection: hits, their analogues and other compounds. The true share with any hit is near 6%.
SMILES,DRD3 antagonist,D1 potentiator,D3 ag,D1 ag,Chronic BCR inh,D1 antag
O=C(NC(=O)c1ccccc1O)c1ccc(C(F)(F)F)cc1,-9.9,-5.4,1.9,37.3*,?,-26.9
COc1ccccc1NC(=O)COC(=O)/C=C/c1ccccc1[N+](=O)[O-],15.5,-5.0,-9.0,-0.9,-4.6%,-9.9
CC(C)Cc1nn2c(=O)cc(COC(=O)c3cccc(NC(=O)c4cccs4)c3)nc2s1,.,1.0,-0.8,-1.9,.,9.0
O=C(Nc1c(C(=O)Nc2ccc(F)cc2)oc2ccccc12)c1ccccc1F,.,-1.8,6.3,4.9,.,-16.6
CCCN1CCN(c2ncnc3sc(C(=O)Nc4ccc(OC(F)(F)F)cc4)c(C)c23)CC1,.,0.2,-22.3,3.0,.,-1.3
CC(C)Oc1ccc(C(=O)CCN2CCOCC2)cc1,-6.0,.,-6.3,.,.,.
CC(=O)NCCN=C(C)c1sc2ccccc2c1O,-4.1,-7.0,-1.4,1.6,0.1%,6.3
O=C(N/N=C/c1cccc([N+](=O)[O-])c1O)C(O)(c1ccccc1)c1ccccc1,-71.3*,-1.4,-22.8,0.9,-7.4%,-6.2
COc1cc(Nc2cc(C)nc3ncnn23)cc(OC)c1,-10.6,4.0,1.5,-2.1,?,-4.6
CCC1CCCCN1C(=S)Nc1ccc(OC(F)F)cc1 (stereo unspecified),5.4,-0.4,2.6,18.7,13.5%,-43.2*
COc1ccccc1S(=O)(=O)N(C)C[C@@H]1OCc2cn(nn2)CCCC(=O)N([C@H](C)CO)C[C@H]1C,-27.6,.,-8.0,.,.,.
C=CCNCCOCCOc1ccc(Cl)cc1C(C)(C)C,-57.9*,-2.1,-19.8,17.2,?,5.6
CCOc1ccc(-c2nc(CSCC(=O)NCc3ccc(Cl)cc3)c(C)o2)cc1,.,1.1,32.0*,10.7,0.3%,0.7
CC1CC(C)CN(CCCNC(=O)c2ccc3c(c2)N(Cc2ccccc2)C(=O)c2ccccc2S3=O)C1 (stereo unspecified),-72.5*,-6.5,-19.7,80.2*,?,3.0
O=C(CCN1C(=O)COc2ccccc21)NCCN1CCN(c2cccc(Cl)c2)CC1,-68.8*,-8.1,-30.9,7.7,5.4%,-17.9
COc1ccc(NC(=S)NC(NC(=O)/C=C/c2ccccc2)C(Cl)(Cl)Cl)cc1 (stereo unspecified),-68.9*,-1.4,-7.2,3.2,4.8%,-9.7
O=S(=O)(Nc1cccc(S(=O)(=O)N2CCCCCC2)c1)c1ccccc1,2.8,-2.1,32.8*,10.2,-1.4%,-7.4
COc1ccc(CNC(=O)c2c(Nc3ccc(OC)cc3OC)sc(C(=O)c3ccc(Cl)cc3)c2N)cc1,.,2.5,4.8,16.4,?,-26.3
CN(C)CCCNC(=S)Nc1ccc(-c2ccccc2)cc1,-7.0,-3.0,-15.9,33.7*,?,-7.3
Cc1ccc(NS(=O)(=O)c2c(C)[nH]c(C)c2C(=O)N2CCCC2)cc1,-20.2,-1.1,-4.1,-0.6,0.5%,-6.8
Cc1nc2c(C(=O)NC(C)c3ccccc3)cnn2c(C)c1Cc1ccccc1 (stereo unspecified),.,3.5,-4.9,-0.3,-0.2%,1.6
COc1ccccc1CNC(=O)CSCc1cnn(-c2ccccc2)c1-n1cccc1,17.4,7.7,3.1,9.7,15.0%,3.1
CC(=O)OCC(=O)Nc1cc(C#N)cc(NC(=O)COC(C)=O)c1Cl,.,.,6.9,.,.,.
Cc1csc2nc(CNS(=O)(=O)c3ccc4c(c3)CCCC4)cn12,3.6,-16.6,12.3,9.7,-3.0%,-60.2*
CC(=O)c1cn(CCOc2ccccc2C)c2ccccc12,29.0,-7.3,11.8,17.7,?,-38.0*
CCOc1ccc(NS(=O)(=O)c2ccc3[nH]cc(C(=O)NCc4ccco4)c(=O)c3c2)cc1,.,1.7,5.7,0.3,.,-47.8*
CC1COC(=C2C(=O)OCC2C)C1 (stereo unspecified),9.7,.,9.0,.,.,.
O=C(NCC1CCCO1)c1ccc(OC2CCN(C(=O)C3CC3)CC2)cc1 (stereo unspecified),13.9,2.7,-3.9,0.1,?,-34.0*
CCCCCCCCCCCCOC(=O)C[N+](C)(C)C,-16.9,4.7,1.3,43.5*,?,-34.6*

# High-throughput results (PubChem BioAssay)
